LASV entry inh = inhibitors of Lassa virus binding or cell entry; Lassa virus pseudotype entry inhibition, cell reporter; Potency, µM (series often up to 37.9 µM), for inactives: at the highest dose activity change, negative = inhibition, hits mostly inhibitors; hit rate 1.2% among 300,000; calls by dose curve; tested in HEK293 cells; further: potency means the concentration at half of the fitted maximal effect; nearly all actives have a fitted effect of over 50% in size
FMDV antiviral = foot and mouth disease virus antiviral activity; AID 1159524; FMDV antiviral cell-based qHTS; hit rate 1.2% among 410,000; Potency, µM (top dose mostly 57.9 µM), for the others: at the top dose activity change, negative = inhibition, hits mostly inhibitors; calls by dose curve; tested in HEK293T cells; further: read-out not given here; potency means the concentration at half of the fitted maximal effect; nearly all actives have a fitted effect of over 45% in size
HCMV inh = inhibitors of human cytomegalovirus; hit rate 4.5% among 410,000; AID 1259415; activity change, negative = inhibition, % at 57.5 µM; HFF cells, HCMV-luciferase reporter, 72 h; stronger effect = lower value; in the data active means activity change below about -60%; inconclusive means no clear call, values can overlap the other calls; inactive means above about -39%
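Cell-based, HFFs, 1000 cells/well, 16 h 37C; cpds in DMSO + HCMV-luc, MOI 1 PFU/cell; 72 h 37C; OneGlo luminescence after 5 min RT; norm. to buffer vs Salinomycin 10uM.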
Marburg entry inh = inhibitors of Marburg virus binding or cell entry | Marburg virus pseudotyped entry inhibition, cell reporter | Potency, µM (highest dose often 37.8 µM), for the others: top-dose activity change, negative = inhibition, hits mostly inhibitors | hit rate 1.8% among 300,000; calls by dose curve; tested in HEK293 cells; further: potency means the concentration at half of the fitted maximal effect
Numbers without * were called inactive; ? = inconclusive; · = no result shown; + = active, no number; [ ] = dose if it differs, or a comment. Compounds with a hit are over-represented: about 6.2% of the library has one in this group of screens. On the % scale 0 is the no-effect control and ±100 the full control effect.

SMILES	LASV entry inh	FMDV antiviral	HCMV inh	Marburg entry inh
O=C(NC1CCCC1)C(c1ccc(F)cc1)N(Cc1ccccc1)C(=O)c1csnn1 (configuration not stated)	?	3%	-32	-23%[46.1 µM]
OCCN1CCN(c2cc(-c3ccccc3)c3ccccc3n2)CC1	-6%	?	-63*	?
CCC(=NCc1ccco1)c1c(O)n(-c2ccccc2)c(=O)[nH]c1=O	?	-20%	36	13%
N#C/C(=C\c1ccncc1)c1nc2ccccc2o1	-30%	18%	178	-18%[46.1 µM]
CO/N=C(/COc1ccc(F)cc1)c1ccc(OC)cc1	-21%	9%	-103*	?
Cc1cccc(N/N=C(\C#N)S(=O)(=O)C(C)(C)C)c1	-30%	-7%	8	-15%[46.1 µM]
COc1ccc(-c2nc(-c3ccccn3)ncc2S(C)(=O)=O)cc1	-12%	-5%	-61*	3%[46.1 µM]
Cc1ccc(S(=O)(=O)N(C)CC(=O)N2CCOCC2)cc1	-15%	-7%	0	1%[46.1 µM]
C[C@H]1CCC[C@@]2(O[C@@H](CCO)C[C@H](O)[C@H]2O)O1	·	-7%	16	·
Cc1ccccc1CN1C(=O)[C@@H]2Cc3c([nH]c4ccccc34)C(C)(C)N2C1=O	·	?	-4	·
C/C(=N\NC(=O)COc1ccc(C)cc1Br)c1cc([N+](=O)[O-])cs1	?	-10%	-81*	?
Cc1nn(C)c(Nc2ccc(Br)cc2)c1Br	·	?	-83*	-22%[46.1 µM]
COc1ccc(CNc2cc([N+](=O)[O-])ccc2OC)cc1	-1%	·	-74*	-3%
CCCCCCCCCCOC(=O)Cn1c(COc2ccccc2C)[n+](C)c2ccccc21	8.9µM*	?	·	25µM*
O=C(NN(c1ccccc1)c1ccccc1)c1ccccc1F	?	-3%	-17	-5%[46.1 µM]
COc1cc(/C=N/NC(N)=O)c(Br)cc1OCC(=O)Nc1ccccc1C	?	-7%	-26	11µM*
Cc1ccc(C)c(Nc2nc3nonc3nc2Nc2cccc(C)c2C)c1	?	?	-101*	?
COc1ccc(C(=O)C2CCCN(C(=O)Cn3ccc(C)n3)C2)cc1OC (configuration not stated)	4%[46.1 µM]	-10%	6	?
C/C(=N\NC(=S)Nc1cc(S(=O)(=O)N2CCOCC2)ccc1Cl)c1ccccc1F	?	13µM*	-92*	?
COc1ccc(/C=C/C(=O)c2ccc(C(=O)/C=C/c3ccc(OC)c(OC)c3)cc2)cc1OC	·	?	-76*	·
CCCCCCCCCCOC(=O)Cn1c(COc2ccccc2)[n+](C)c2ccccc21	·	35µM*	-40	·
COc1ccc(CN(C)S(=O)(=O)c2nnc(NC(=O)c3cccc(F)c3)s2)cc1OC	21%[46.1 µM]	-9%	41	4%[46.1 µM]
COc1cccc(-c2cc(C(F)(F)F)n3ncc(C(=O)NCC4CCCO4)c3n2)c1 (configuration not stated)	?	28µM*	-26	?
C#CCN(C[C@@H]1[C@@H](OC(=O)NCc2ccc(OC)c(OC)c2)[C@@H](OC(=O)NCc2ccc(OC)c(OC)c2)Cn2c(=O)ccc(=O)n21)S(=O)(=O)c1ccc(C)cc1	·	?	-107*	·
CCCN1CCN(C(=O)c2cc(COc3ccc4ncccc4c3)on2)CC1	·	?	-68*	·
SMILES	LASV entry inh	FMDV antiviral	HCMV inh	Marburg entry inh
O=C(O)CC1S/C(=N\N=C2CCCCCCC2)N(c2ccccc2)C1=O (configuration not stated)	12%	-11%	-104*	-12%[46.1 µM]
CCC1CN(C(=O)N2CCC(C(=O)NCCCc3ccccc3)CC2)c2cc(C)ccc2O1 (configuration not stated)	?	?	-16	·
CC(=O)Nc1ccc(NC(=O)CSc2nc3ccccc3nc2N2CCCCC2)cc1	4%	9%	-13	21%[46.1 µM]
CCNc1nc(NCC)nc(OCCOC(=O)Nc2ccccc2)n1	-29%	2%	43	7%
Cc1ccc(S(=O)(=O)N2CCN(Cc3cc(=O)n4ccccc4n3)CC2)cc1C	·	-21%	0	·
COc1ccc(C([O-])=Nc2ccc[n+](-c3nc4ccccc4nc3NS(=O)(=O)c3ccccc3)c2)cc1	·	·	-13	·
COc1ccc(OCC(=O)NNC(=O)C(=O)Nc2ccccc2)cc1	·	10%	-1	·
Cc1c(C(=O)OCC(=O)NC2CC2)oc2ccc(Br)cc12	4%	-5%	19	12%[46.1 µM]
CCOC(=O)c1c(-c2ccccc2)[nH]c2ccc(O)cc12	-7%	?	-12	?
CCn1ccnc1CN1CCC(n2nccc2NC(=O)c2ccccc2OC)CC1	-5%[46.1 µM]	10µM*	6	3%[46.1 µM]
Cc1c(NC(=O)c2ccc([N+](=O)[O-])o2)cccc1-c1nc2ncccc2o1	-5%	?	-86*	?
Cn1nnnc1SCCCNCc1ccccc1OCc1ccccc1Cl	-19%[46.1 µM]	-29%	-63*	?
Cc1ccc(S(=O)(=O)N2CC(C(=O)O)=CC[C@H]2c2ccc(Cl)cc2)cc1	·	-25%	-23	·
O=C(N/N=C/c1ccc([N+](=O)[O-])o1)c1cn2ccc3ccccc3c2n1	7%	-6%	-31	1%[46.1 µM]
O=C(CN1C(=O)CCC1=O)NNc1ccc2ccccc2c1	-22%	-3%	-28	?
CCOC(=O)c1c(C)[nH]c(C(=O)N/N=C\c2ccccc2Cl)c1C	?	-17%	-99*	-27%
O=C(NCC1CC1)[C@@H]1C[C@H]1[C@@H](NP(=O)(c1ccccc1)c1ccccc1)c1ccccc1	?	18%	-25	4%
CC(NC(=O)C1CC1)c1nnc2n1CCN(Cc1cccc(F)c1F)CC2 (configuration not stated)	·	-1%	·	·
Cc1[nH]c2ccc(C(=O)OC(C)C(=O)NC3CCCCC3C)cc2c1C (configuration not stated)	·	-10%	-36	·
CCCCSCCCNC(=O)CN1C(=O)c2cccnc2Oc2ccc(Cl)cc21	0%[46.1 µM]	-8%	0	·
CCn1nnc(NC(=O)c2ccc([N+](=O)[O-])o2)n1	-14%	20%	-17	-1%[46.1 µM]
COc1ccc(S(=O)(=O)N2CCSC2c2ccc(OC)c(OC)c2)cc1 (configuration not stated)	-28%	?	-62*	2%
S=C(Nc1cc(Cl)cc(Cl)c1)NC1CCN(Cc2ccccc2)CC1	·	-17%	-100*	·
O=C(Nc1ccc2nsnc2c1)c1ccc2c(c1)OCO2	12µM*	-2%	140	?
O=C(CS(=O)(=O)c1ccccc1)N1CCCCC1	?	18%	16	9%[46.1 µM]
CCSc1nsc(NC(=O)Nc2ccccc2Cl)n1	-23%[46.1 µM]	3%	29	?
COc1ccccc1NS(=O)(=O)c1ccc(C)c(C(=O)Nc2cc(C)on2)c1	?	8%	4	-28%
COc1ccc(NC(=O)c2c(NC(=O)COc3ccccc3)sc3c2CCC(C(C)(C)C)C3)cc1 (configuration not stated)	28%[46.1 µM]	-6%	-3	-6%[46.1 µM]
CC(Oc1ccc(Br)cc1)C(=O)Nc1cc(Cl)ccc1N1CCN(C)CC1 (configuration not stated)	?	-10%	-4	8.9µM*
COc1cccc(C(C)(O)c2nc(-c3ccc(Cl)cc3)cs2)c1 (configuration not stated)	·	-11%	11	·

Screening data (PubChem BioAssay)
